The text below walks through data of PubChem BioAssay (Tox21).

Inconclusive results are not listed. Values without a mark were called inactive. Calls come from the whole dose curve; as a rule, active = well fitted cell-killing curve with a large enough effect in the repeat runs; inconclusive = weak or mixed curves, or effect the other way; inactive = no such curve, though single readings can be large or run the other way.
% is set by controls: 0 for no effect and ±100 for the full control effect.

This assay in a line: qHTS assay to identify small molecule agonists of the farnesoid-X-receptor (FXR) signaling pathway - cell viability counter screen (AID 743218). Note: nearly all actives have a fitted effect of over 45% in size. The conditions noted are these: FXR-bla HEK293T viability, CellTiter-Glo luminescence, 16 h; series mostly up to 62.6 µM; viability change, negative = cytotoxic: at the top concentration. From the text:
U.S. Tox21 Program National Center for Advancing Translational Sciences [NCATS] NIH Chemical Genomics Center [NCGC] U.S. Environmental Protection Agency [EPA] National Institutes of Environmental Health Sciences [NIEHS] National Toxicology Program [NTP] U.S. Food and Drug Administration [FDA] Tox21 Assay Overview: The farnesoid-X-receptor (FXR), a nuclear hormone receptor, is highly expressed in liver, intestine, kidney and adrenal cortex. Natural ligands of FXR are the bile acids (Cholic acid, Chenodeoxy cholic acid etc). FXR is an important regulator of diverse metabolic pathways, including the bile acid homeostasis, lipid and glucose metabolisms. FXR regulates the expression of target genes by binding either as a monomer or as a heterodimer with the retinoid X receptor (RXR). Numerous studies have reported that FXR exerts protective function during cholestasis, diabetes, liver regeneration, and cancer. To identify compounds that activate FXR signaling, GeneBLAzer FXR-UAS-bla HEK 293T cell line (Invitrogen, Carlsbad, CA) containing a beta-lactamase reporter gene under the control of a UAS response element was used to screen the Tox21 10K compound library. The cytotoxicity of the Tox21 compound library against the FXR-bla cell line was tested in parallel by measuring the cell viability using CellTiter-Glo assay in the same wells.
Tox21 Assay Protocol Summary: FXR-bla cells were dispensed at 5000 cells/5uL/well in 1536-well black wall/clear bottom plates using a Multidrop Combi (Thermo Fisher Scientific, Waltham, MA) dispenser. After the assay plates were incubated at 37 C and 5% CO2 for 5 h, 23 nL of compounds dissolved in DMSO, positive controls or DMSO only was transferred to the assay plate by a Pintool station (Kalypsys, San Diego, CA). The assay plates were incubated at 37C for 16 h. After 1 uL of LiveBLAzerTM B/G FRET substrate was added using a Bioraptr Flying Reagent Dispenser (FRD) workstation (Beckman Coulter, Indianapolis, IN), the plates were incubated at room temperature for 2 h, and fluorescence intensity was measured by an Envision plate reader (PerkinElmer, Shelton, CT). For cell viability readout that measures cytotoxicity, 4uL/well of CellTiter-Glo reagent was added into the assay plates using a Bioraptr FRD. After 30 min incubation at room temperature, the luminescence intensity in the plates was measured using a ViewLux plate reader (PerkinElmer).
With `OC[C@H]1O[C@@H]2O[C@H]3[C@H](O)[C@@H](O)[C@@H](O[C@H]4[C@H](O)[C@@H](O)[C@@H](O[C@H]5[C@H](O)[C@@H](O)[C@@H](O[C@H]6[C@H](O)[C@@H](O)[C@@H](O[C@H]7[C@H](O)[C@@H](O)[C@@H](O[C@H]8[C@H](O)[C@@H](O)[C@@H](O[C@H]9[C@H](O)[C@@H](O)[C@@H](O[C@H]1[C@H](O)[C@H]2O)O[C@@H]9CO)O[C@@H]8CO)O[C@@H]7CO)O[C@@H]6CO)O[C@@H]5CO)O[C@@H]4CO)O[C@@H]3CO`, the “viability change, negative = cytotoxic” value was 8.37% [at 29.1 µM].
As for `Nc1[nH]c(=O)ncc1F`, the figure is -2.07%; as for `CCN(CC)S(=O)(=O)c1ccc(C(=O)O)cc1`, 1.28%.
Turning to `COc1cccc(Br)c1`, the “viability change, negative = cytotoxic” value was -38.9%.
For `CCCCCCOC(=O)c1ccccc1O`, the “viability change, negative = cytotoxic” value is 1.42%.
Regarding `C=C(C)C(=O)NCCC[N+](C)(C)C`, the “viability change, negative = cytotoxic” value is -6.42%.
As for `CCOC(=O)Nc1ccc2c(c1)N(C(=O)CCN1CCOCC1)c1ccccc1S2`, the figure is -0.993%.
As to `C=C(C)C(=O)OCCCCCCCCCCCCCCCCCC`, the “viability change, negative = cytotoxic” value was 6.31% [at 29.1 µM].
As to `CCC(=O)/C=C/c1ccc(OC)cc1`, the “viability change, negative = cytotoxic” value is 29.3%.
`CC/C=C\CCCCO`: the “viability change, negative = cytotoxic” value is 2.33%.
Turning to `C=C(C)C(=O)OCCC(C)OC(=O)C(=C)C` (stereo not given), the “viability change, negative = cytotoxic” value was 24.4%.
For the compound `O=C(O)/C=C/c1ccc(Cn2ccnc2)cc1`, the “viability change, negative = cytotoxic” value was -9.51%.
Consider `O=c1[nH]c(=O)n([C@H]2O[C@H](CO)[C@@H](O)[C@@H]2O)cc1/C=C\Br`, for which the “viability change, negative = cytotoxic” value is 4.14%.
In the case of `OC1OC[C@@H](O)[C@H](O)[C@H]1O` (stereo not given in full), the “viability change, negative = cytotoxic” value was 12.6%.
Consider `OCC(O)[C@@H](O)[C@H](O)[C@H](O)CO[C@H]1O[C@H](CO)[C@@H](O)[C@H](O)[C@H]1O` (stereo not given in full), for which the “viability change, negative = cytotoxic” value was -0.714%.
As for `O=S(=O)(O)c1ccccc1O`, the figure is -4.22%; as for `CCCOCC(C)OCC(C)O` (stereo not given), 1.6% [at 81.1 µM].
With `OCc1ccccn1`, the “viability change, negative = cytotoxic” value was 1.28%.
For `CCC(C(=O)NC(N)=O)c1ccccc1` (stereo not given), the “viability change, negative = cytotoxic” value was 1.51%.
Regarding `NC(=O)c1ncn([C@@H]2O[C@H](CO)[C@@H](O)[C@H]2O)c1N`, the “viability change, negative = cytotoxic” value is 5.28%.
As for `CC(O)CN(CCCN(C)C)CCCN(C)C` (stereo not given), the figure is 2.66%; as for `Nc1nc2c(ncn2CCC(CO)CO)c(=O)[nH]1`, -1.45%.
For the compound `CC(C)CCOC(=O)CC(C)C`, the “viability change, negative = cytotoxic” value was 20.5%.
With `CCCCCCCCCCCl`, the “viability change, negative = cytotoxic” value is -1.53% [at 81.1 µM].
Regarding `Cn1ccc2cc3c(cc21)CCN3C(=O)Nc1cccnc1`, the “viability change, negative = cytotoxic” value was 2.57% [at 29.1 µM].
As for `O=C(O)c1ccccc1-c1ccc(C(F)(F)F)cc1`, the figure is -8.91%; as for `COc1ccc(NC(C)=O)cc1`, -3.75% [at 81.1 µM]; as for `CCCC=O`, 3.32%.
As for `COC[C@H](c1ccc(C(F)(F)F)cc1)N1CCN(C2(C)CCN(C(=O)c3c(C)ncnc3C)CC2)C[C@H]1C`, the figure is -4.62%.
As for `C#CC(C)(O)CC(C)C` (stereo not given), the figure is 3.87%; as for `CN(C)C(=O)Nc1ccccc1`, 3.37%; as for `CCCCCCOC(=O)CC(CC(=O)OCCCCCC)(OC(=O)CCC)C(=O)OCCCCCC`, -2.11%.
As to `CCCCC=O`, the “viability change, negative = cytotoxic” value was -15.1%.
As to `c1cc(CN2CCCCC2)cc(OCCCNc2nc3ccccc3s2)c1`, the “viability change, negative = cytotoxic” value is -14.3%.
Regarding `COC(=O)CCCCCCCCC(=O)OC`, the “viability change, negative = cytotoxic” value was 18.9% [at 81.1 µM].
As for `CC(C)c1cccc(C(C)C)c1N`, the “viability change, negative = cytotoxic” value is 0.172%.
In the case of `O=C(O)CCNC(=O)c1ccc(N=Nc2ccc(O)c(C(=O)O)c2)cc1`, the “viability change, negative = cytotoxic” value was 25%.
As for `CC(C)COC(=O)c1ccccc1O`, the figure is 8.78%.
For `CCC(=O)c1cccc(Cl)c1`, the “viability change, negative = cytotoxic” value is 5.94% [at 81.1 µM].
As for `C=CCOCC(O)CS(=O)(=O)O` (stereo not given), the “viability change, negative = cytotoxic” value was 3.67% [at 81.1 µM].
